Measured values published in PubChem BioAssay (Tox21).
Results filed as inconclusive are left out. A number with no mark means an inactive call. The source made the active and inactive calls. Calls follow the shape of the dose curve; as a rule, active = well fitted inhibition curve with a large enough effect in the repeat runs; inconclusive = weak or mixed curves; inactive = flat fitted curve, though single readings scatter.

These compounds were tested against Luciferin 4-monooxygenase (Photinus pyralis) (UniProt P08659) (assay: qHTS assay to identify small molecule inhibitors of firefly luciferase (AID 1224835; also: nearly all actives have a fitted effect of over 25% in size)). Settings: purified P. pyralis luciferase, luminescence inhibition; series mostly up to 115 µM; activity change, negative = inhibition: at the top concentration.
Luciferin 4-monooxygenase (Photinus pyralis), sequence (P08659 whole entry, looked up): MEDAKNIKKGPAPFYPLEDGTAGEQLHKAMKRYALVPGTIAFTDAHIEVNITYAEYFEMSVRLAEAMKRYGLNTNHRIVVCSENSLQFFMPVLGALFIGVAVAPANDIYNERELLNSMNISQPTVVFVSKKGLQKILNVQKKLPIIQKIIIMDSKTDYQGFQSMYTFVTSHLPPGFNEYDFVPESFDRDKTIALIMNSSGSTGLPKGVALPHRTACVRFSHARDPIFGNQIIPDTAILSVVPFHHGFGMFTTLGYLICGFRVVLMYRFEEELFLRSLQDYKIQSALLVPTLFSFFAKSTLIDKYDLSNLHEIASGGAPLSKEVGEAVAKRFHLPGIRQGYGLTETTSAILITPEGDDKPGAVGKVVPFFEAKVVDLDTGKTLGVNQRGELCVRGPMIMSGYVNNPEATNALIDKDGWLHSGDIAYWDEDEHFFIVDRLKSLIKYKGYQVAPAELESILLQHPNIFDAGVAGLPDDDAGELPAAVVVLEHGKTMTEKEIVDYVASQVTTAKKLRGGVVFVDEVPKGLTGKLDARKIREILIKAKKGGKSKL
How it was run: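 Quantitative HTS format; KM concentrations of both substrates. Purified P. pyralis FLuc activity quantified from luminescence images.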
% is scaled to controls: 0 for no effect and ±100 for the full control effect; potency is read from the fitted curve at half-maximal effect.

Row | Structure (SMILES) | activity change, negative = inhibition | Potency
1 | O=S(=O)(O)c1cccc2c(S(=O)(=O)O)cccc12 | -0.256% | –
2 | COc1ccnc(CS(=O)c2nc3cc(OC(F)F)ccc3[nH]2)c1OC (stereo not drawn) | 0.365% | –
3 | CCCO[Si](OCCC)(OCCC)OCCC | 0.392% | –
4 | C=COCC1CCC(COC=C)CC1 (stereo not drawn) | -3.25% | –
5 | CCCc1nn(C)c2c(=O)[nH]c(-c3cc(S(=O)(=O)N4CCN(C)CC4)ccc3OCC)nc12 | 2.16% [at 52.9 µM] | –
6 | CC1=CCC(O)(C(C)C)CC1 (stereo not drawn) | -0.43% | –
7 | CCOC(=O)COC(=O)c1ccccc1C(=O)OCC | 0.704% | –
8 | CCC(C(=O)NC(=O)NC(C)=O)c1ccccc1 (stereo not drawn) | 3.38% [at 52.9 µM] | –
9 | O=C(CO)[C@@H](O)[C@H](O)[C@@H](O)CO | -0.407% [at 52.9 µM] | –
10 | CN(C)[C@@H]1C(=O)C(C(=O)NCN2CCCC2)=C(O)[C@@]2(O)C(=O)C3=C(O)c4c(O)cccc4[C@@](C)(O)C3C[C@@H]12 (stereo partly drawn) | 0.376% [at 52.9 µM] | –
11 | CCCCOCCOC(=O)CCCCCCCCC(=O)OCCOCCCC | 2.24% | –
12 | NC(=O)Cc1cccc2ccccc12 | -0.256% | –
13 | CO[Si](C)(OC)c1ccccc1 | 0.232% | –
14 | CCOC(=O)CCC(=O)OCC | 1.45% | –
15 | O=C(O)CCSCCC(=O)O | 2.87% | –
16 | CN1C(C)(C)CC(O)CC1(C)C | 7.71% | –
17 | O=C1c2ccccc2C(=O)c2cc(O)ccc21 | – | 28.3 µM (active)
18 | C=CCOCC(O)CO (stereo not drawn) | -2.42% | –
19 | COc1cc(C(=O)OC(COCCC(C)C)CN2CCOCC2)cc(OC)c1OC (stereo not drawn) | 1.46% [at 52.9 µM] | –

Row | Structure (SMILES) | activity change, negative = inhibition | Potency
20 | O=C(O)CCCC[P+](c1ccccc1)(c1ccccc1)c1ccccc1 | 0.235% [at 52.9 µM] | –
21 | Cc1cccc(C)c1NC(=O)CC12CCCN1CCC2 | 0.0231% [at 52.9 µM] | –
22 | CC1=NS(=O)(=O)c2cc(Cl)ccc2N1 | 1.89% [at 52.9 µM] | –
23 | CC(C)C(=O)OC(=O)C(C)C | -0.654% | –
24 | CC/C=C\CCOC(C)OCC (stereo not drawn) | -1.21% [at 52.9 µM] | –
25 | CC(=O)C1CCCCC1=O (stereo not drawn) | 0.0224% | –
26 | CC(C)(C)C(=O)c1ccccc1 | 0.0453% | –
27 | O=C(c1ccccc1)C1(O)CCCCC1 | 1.63% | –
28 | CC1(C)OC[C@@H](COC(=O)CCc2ccc(OC[C@@H](O)CNCCNC(=O)N3CCOCC3)cc2)O1 | 0.447% [at 52.9 µM] | –
29 | CCCCCCC1CCC(=O)O1 (stereo not drawn) | 0.696% | –
30 | CCCCN(CCC(=O)OCC)C(C)=O | -0.188% | –
31 | CCCCCCCCCCCCCCCCCCO | 0.168% [at 52.9 µM] | –
32 | C[N+]12CCC(CC1)C(OC(=O)C(O)(c1ccccc1)c1ccccc1)C2 (stereo not drawn) | 1.54% [at 52.9 µM] | –
33 | Clc1cc(Cl)cc(Cl)c1 | -0.948% | –
34 | CC1=NN(c2cccc(S(=O)(=O)O)c2)C(=O)C1 | -0.263% | –
35 | CN(C)CCN(C)CCN(C)C | -3.69% | –
36 | Cc1cc(C)c(N=Nc2c(O)c(S(=O)(=O)O)cc3cc(S(=O)(=O)O)ccc23)cc1C | -6.78% [at 10.5 µM] | –
37 | C[N+](C)(C)CCCCCCCCCC[N+](C)(C)C | 4.16% [at 52.9 µM] | –
38 | NC(=O)N[C@@H](CCC(=O)O)C(=O)O | 0.171% [at 52.9 µM] | –
